Screening data from PubChem.
Rows were chosen to be rich in hits. Some 19% of all compounds tested hit in one or more screens of this group.
IL1B secr inh: blocks inflammasome-driven IL-1 beta release; AID 743279; activity change, % at 57.5 µM; THP-1 LPS/ATP IL-1B secretion, AlphaLISA, 16 h; stronger effect = lower value; 360,000 compounds, 4.7% hits; in the data active = activity change below about -50%; inconclusive = mostly about -30% to -49%; also: % is scaled to controls: 0 for no effect and ±100 for the full control effect
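THP-1 cells pretreated 1 hr with compounds (up to 57.5 uM final), then stimulated with LPS (250 ng/mL final) plus ATP (1.25 mM final); secreted IL-1B measured by AlphaLISA after 16 hr, decreased signal indicating inhibition.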
SW480 rerep: inducers of DNA re-replication in SW480 colon cancer cells. Potency, µM (doses to about 46.1 µM), without a hit: at the highest dose re-replication activation, usual class: activators. SW480 DNA re-replication, Hoechst DNA content imaging, 48 h. 340,000 compounds, 1.8% hits; also: potency is read from the fitted curve at half-maximal effect; % of control where 0% means no effect; nearly all actives have a fitted effect of over 55% in size
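250 cells/well; 23 nL cpd via pin tool; 48 hr, 37 C, 5% CO2; Hoechst 40 min; imager read of total nuclear intensity, ex 405/em 500-530 nm.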
Chronic BCR inh: blocks chronic active B-cell receptor signaling | Potency, µM (doses to about 46.1 µM), without a hit: at the highest dose activity change, negative = inhibition, usual class: inhibitors | ABC-DLBCL IkBa-CBG/CBR reporter, luminescence ratio, 4 h | 340,000 compounds, 0.05% hits | AID 493014; active = well fitted inhibition curve with a large enough effect in the signal ratio, with a control signal flat, not every such curve was filed as active; inconclusive = small, poorly fitted or top-dose-only effect, or effect the other way, or a change in a side signal; the % refers to the signal ratio;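 also: potency is read from the fitted curve at half-maximal effect; plate controls were basal doxycycline-induced cells for no effect and cells given 10 µM MG132 for full effect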
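Doxycycline induced both beetle luciferases in TMD8 lymphoma cells; IKK-driven degradation limits the IkappaBalpha-fused green signal, while red luminescence normalises for cell number and nonspecific effects. Compounds tested up to 46 uM, 4 hrs.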
MCF10A rerep: inducers of DNA re-replication in MCF 10A breast cells. Potency, µM (titrated, usually from 46.1 µM), without a hit: top-dose activity, positive = re-replication, actives largely listed as activators. MCF 10A DNA re-replication, Hoechst nuclear intensity, 48 h. 350,000 compounds, 2.9% hits; also: potency is read from the fitted curve at half-maximal effect; % of control where 0% means no effect; nearly all actives have a fitted effect of over 50% in size
TDP1 cell CPT: DT40-hTDP1 cell growth loss with CPT; chicken DT40 Tdp1-/-;hTDP1 cells + 20 nM CPT, ATP luminescence, 48 h; Potency, µM (titrated, usually from 46.2 µM), without a hit: at the top dose activity change, negative = growth inhibition, most hits filed as inhibitors; 420,000 compounds, 12% hits; AID 686979; also: potency is read from the fitted curve at half-maximal effect; % is scaled to controls: 0 for no effect and ±100 for the full control effect; nearly all actives have a fitted effect of over 55% in size
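Cell growth measured by CellTiter-Glo luminescence after a minimum 48 h, 37 C compound exposure with 20 nM CPT in Tdp1-knockout DT40 cells stably expressing hTDP1, seeded 400/well; qHTS titration format.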
DT40 TDP1 no CPT: qHTS for Inhibitors of human tyrosyl-DNA phosphodiesterase 1 (TDP1): qHTS in cells in absence of CPT. AID 686978, 2013. Potency, µM (highest dose often 46.2 µM), inactives show top-dose activity change, negative = growth inhibition, hits mostly inhibitors. DT40 Tdp1-/- hTDP1 cells, no CPT, ATP luminescence, 48 h. 420,000 compounds, 15% hits; also: potency is read from the fitted curve at half-maximal effect; % is scaled to controls: 0 for no effect and ±100 for the full control effect; nearly all actives have a fitted effect of over 55% in size
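No-CPT arm: Tdp1-/-;hTDP1 DT40 cells (400/well) plus compounds, incubated ≥48 hr at 37 °C. Readout CellTiter-Glo luminescence.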
Starred values were filed as active, the others as inactive; ? = inconclusive; / = not tested or not shown; [ ] = remark or other dose. Unless noted, calls follow the shape of the dose curve; as a rule, active = well fitted curve in the direction sought with a large enough effect; inconclusive = small, poorly fitted or top-dose-only effect, or another doubt; inactive = no such curve, though single readings can be large; an effect the other way counts as inactive or inconclusive.

SMILES	IL1B secr inh	SW480 rerep	Chronic BCR inh	MCF10A rerep	TDP1 cell CPT	DT40 TDP1 no CPT
COc1ccc(N2CCCC2)c(NC(=O)c2ccc([N+](=O)[O-])o2)c1	-71*	?	1%	?	7.3µM*	18µM*
O=C1CCCN1CC(O)CS(=O)(=O)Cc1ccc(Cl)c(Cl)c1 (stereo unspecified)	0	-30%	-2%	-3%	-1%	4%
Cc1c(C(=O)OC/C(O)=C(\C#N)c2nc3ccccc3[nH]2)oc2ccccc12	?	?	6%	15µM*	6%	-20%
COCCCn1c(=NC(C)=O)c(C#N)cc2c(=O)n3cccc(C)c3nc21	/	5.8µM*	0%	18µM*	3%	-29%
CCOC(=O)C1CCN(S(=O)(=O)CCNC(=O)c2ccc(F)cc2)CC1	13	0%	0%	0%	-2%	-2%
CCCCN(C(=O)CSc1nn(-c2ccc(F)cc2)c(=S)s1)c1c(N)n(CCCC)c(=O)[nH]c1=O	-72*	?	2%	0%	?	29µM*
O=C(NCC12CC3CC(CC(C3)C1)C2)c1cc2n(n1)C(C(F)(F)F)CC(c1ccco1)N2 (stereo unspecified)	-87*	?	16%	?	10µM*	15µM*
CCOc1cc(C(C(=O)NCC2CCCO2)N(C(=O)Cn2nnc3ccccc32)c2ccccc2OC)ccc1O (stereo unspecified)	26	0%	5%	0%	6%	-1%
CC1(C)C(=O)N(CC(=O)Nc2ccc(Br)cc2F)c2ccccc21	/	/	/	/	-29%	-26%
CCN(CC)c1ccc(/C=N/OCC(=O)N2CCCc3ccccc32)cc1	?	17%	-12%	16µM*	?	?
CN(Cc1ccccc1)C(=O)Nc1c(Cl)cccc1Cl	-16	/	/	/	-5%	1%
CCN(/C(N)=N/c1nc(C)cc(C)n1)c1ccccc1	50	6%	9%	8%	-30%	16µM*
CCC(C)NC(=O)CSc1nc2n[nH]c(C)c2c(=N)n1-c1cc(Cl)ccc1C (stereo unspecified)	/	/	?	/	?	16µM*
CCC(C)c1ccc(OCC(=O)Nc2cccc3ccc(C)nc23)cc1 (stereo unspecified)	/	/	/	/	?	-25%
CCn1nc(C)c(CNC(=O)c2ccc(OC3CCN(Cc4ccccn4)CC3)cc2)c1C	23	2%	0%	-2%	6.5µM*	2.9µM*
COc1ccc2nc3n(c(=O)c2c1)-c1ccc(Cl)cc1C(=O)NC3Cc1ccc(O)cc1 (stereo unspecified)	16	-9%	/	-1%	-1%	-11%
COc1ccc(C2=NO[C@@H]3C(=O)N(c4ccc(C)cc4C)C(=O)[C@H]23)cc1OC	-12	-7%	-1%	-3%	26µM*	?
COc1ccc(N(C(=O)c2ccccc2F)S(=O)(=O)c2ccc3c(c2)n(C)c(=O)n3C)cc1	/	/	/	/	11%	-4%
COc1ccc(CCN=C(N)Nc2nc(C)cc(C)n2)cc1	-20	?	?	?	7.3µM*	7.3µM*
CC(C)OC(=O)Nc1ccc2nc(-c3cscn3)[nH]c2c1	/	5.3µM*	/	9.4µM*	0.84µM*	1.2µM*
Cc1ccc(C)c(Nc2cc(C(=O)NC3CCCCC3)c3ccccc3n2)c1	/	/	/	/	-24%	-29%
COc1ccc(-c2cnc3c(NC(C)=O)cc(-c4ccc(S(C)(=O)=O)cc4)cn23)cc1OC	-26	/	/	/	?	18µM*
